Results reported in the supplement of paper PMC11150407.
The whole screen tested about 2,100 compounds, of which about 180 (8.6%) showed an effect of 50% or more. The sample as a whole holds a higher share of strong results than the screen did.

test system: MOLM1 and UCSD/AML1 (averaged); experiment: cell viability relative to DMSO control (POC); higher = less growth inhibition; conditions: 1 µM; 72 h
Procedure: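 Primary viability screen in the 3q26 EVI1-high AML cell lines MOLM1 and UCSD/AML1 (1.5e3 cells/well, 384-well), compounds at 1 uM for 72 h. ATP CellTiter-Glo read-out given as percent of viable cells over DMSO control (POC), averaged over duplicates. DMSO was the negative control and 5 uM etoposide the positive control. This mapping covers the MicroSource Spectrum and Selleck anticancer libraries (drug names).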

Going from `C=C1C2CC[C@@]3(C)[C@H](c4ccoc4)OC(=O)C[C@]13O[C@H]1CC(O)C(C)(C)C(CC(=O)OC)[C@@]21C` (stereo partly drawn) [3alpha-HYDROXY-3-DEOXYANGOLENSIC ACID METHYL ESTER] to `CC(=O)O[C@@H]1CC2C(C)(C)C(=O)CC[C@]2(C)C2CC[C@]3(C)C(=CC(=O)O[C@H]3c3ccoc3)[C@@]21C` (some centres not stated), the cell viability rises from 97.3% to 110%.

Compared with `O=C(O[C@@H]1Cc2c(O)cc(O)cc2O[C@@H]1c1cc(O)c(=O)c2c(O)c(O)cc([C@H]3Oc4cc(O)cc(O)c4C[C@H]3O)c2c1)c1cc(O)c(O)c(O)c1`, `Cc1c(C(=O)O)c(O)cc2c1C(=O)c1c(O)c([C@@H]3O[C@H](CO)[C@@H](O)[C@H](O)[C@H]3O)c(O)c(O)c1C2=O` is lower in cell viability: 101% for the first, 92.5% for the second.

Compared with `C=C[C@@](C)(O)CCC1C(=C)CCC2[C@@](C)(CO)CCC[C@]12C` (some centres not stated), `C[C@H]1[C@H](C)CC[C@]2(CO)CC[C@]3(C)C(=CC[C@@H]4[C@@]5(C)CC[C@H](O)C(C)(C)[C@@H]5CC[C@]43C)[C@H]12` is lower in cell viability: 112% for the first, 110% for the second.

First: COc1cc(O)c(C(C)=O)c(O)c1
Second: COc1cc(C)c(C(=O)O)c(O)c1
The cell viability of the first is higher: 110% for the first, 100% for the second.

Compared with `CS(=O)(=O)N1CCc2c(-c3cnc(N)nc3)nc(N3CCOCC3)nc21`, `O=C(Nc1c[nH]nc1-c1nc2ccc(CN3CCOCC3)cc2[nH]1)NC1CC1` is lower in cell viability: 47.5% for the first, 17.5% for the second.

Compared with `CC(C)[C@H](C(=O)Nc1ccc(C(=O)NO)cc1)c1ccccc1`, `O=C(Nc1ccc(C(=O)O)c(O)c1)c1ccccc1` is higher in cell viability: 0.459% for the first, 96.4% for the second.

First: CC(=O)Nc1ccccc1
Second: CNc1ccccc1C(=O)N1CCc2c([nH]c3ccccc23)C1=O
The cell viability of the first is higher: 101% for the first, 88.5% for the second.

Going from `O=c1c(O)c(-c2ccc(O)c(O)c2)oc2cc(O)ccc12` to `O=C1C=C2CC3(O)COc4cc(O)ccc4C3=C2C=C1O` (configuration not stated), the cell viability rises from 94% to 99.3%.

Compared with `C[C@]12CCC3c4ccc(OS(=O)(=O)O)cc4CCC3C1CC[C@H]2O` (some centres not stated), `C[C@]12CC[C@H](O)CC1=CC[C@@H]1[C@@H]2CC[C@]2(C)C(c3cccnc3)=CC[C@@H]12` [Abiraterone (CB-7598)] is higher in cell viability: 98.1% for the first, 102% for the second.

First: O=C(O)c1cc(=O)c(O)c2c(O)c(O)c(O)cc2c1
Second: O=C(O)c1cccc(O)c1O
The cell viability of the first is higher: 115% for the first, 107% for the second.

Going from `Cc1occc(=O)c1O` to `COc1cc(/C=C/C(=O)O)ccc1O`, the cell viability rises from 103% to 104%.

Going from `Cc1nc(Nc2ncc(C(=O)Nc3c(C)cccc3Cl)s2)cc(N2CCN(CCO)CC2)n1` to `S=C(NCc1ccc2c(c1)OCO2)N1CCN(c2ncnc3c2oc2ccccc23)CC1` [Amuvatinib (MP-470)], the cell viability rises from 29.5% to 77.9%.

Going from `CCCC(=O)[O-].[Na+]` [Sodium butyrate] to `CC(=O)CC(=O)CCC(=O)O`, the cell viability rises from 91.3% to 96.2%.

First: Cn1cc(-c2ccc3nnc(C(F)(F)c4ccc5ncccc5c4)n3n2)cn1
Second: Cn1cc(-c2ccc3nnc(Sc4ccc5ncccc5c4)n3n2)cn1
The cell viability of the first is higher: 101% for the first, 82.3% for the second.

Going from `OCCn1cc(-c2cnc3nnn(Cc4ccc5ncccc5c4)c3n2)cn1` to `CCC(=O)N1CCN(c2ccc(-n3c(=O)ccc4cnc5ccc(-c6cnc7ccccc7c6)cc5c43)cc2C(F)(F)F)CC1` [Torin 1], the cell viability falls from 26.7% to 20.8%.

Going from `COc1cc2c(cc1OC)[C@@H]1Cc3ccc(OC)c(OC)c3CN1CC2` to `COc1ccc([C@H]2Oc3cc(OC)cc(OC)c3C[C@H]2O)cc1`, the cell viability falls from 108% to 98.4%.

Going from `CN(C)CCOc1ccc(-c2nc(-c3ccncc3)c(-c3ccc4c(c3)CC/C4=N\O)[nH]2)cc1` to `CN(C)Cc1ccc(-c2nc3cccc4c3n2CCNC4=O)cc1`, the cell viability rises from 76.1% to 100%.

First: Cc1cnc(NC(=O)Nc2cc(Br)c(C)cc2OC[C@@H]2CNCCO2)cn1
Second: COc1ccc2c3n(c(=NC(=O)c4cccnc4)nc2c1OC)CCN3
The cell viability of the first is lower: 46.1% for the first, 64.3% for the second.

Compared with `COc1c2ccoc2nc2c(OC)c(OCC(O)C(C)(C)O)ccc12` (configuration not stated), `COc1c(OC)c2occc2c2oc(=O)ccc12` is higher in cell viability: 90.2% for the first, 117% for the second.

Going from `CC(C)=CC1C(CO)C1(C)C` (configuration not stated) to `O=c1[nH]c(=O)n([C@H]2C[C@H](O)[C@@H](CO)O2)cc1F` [Floxuridine], the cell viability falls from 104% to 64.4%.

First: Nc1ncnc2c1ncn2[C@H]1C[C@H](O)[C@@H](CO)O1
Second: Nc1nc(Cl)nc2c1ncn2[C@H]1C[C@H](O)[C@@H](CO)O1 [Cladribine]
The cell viability of the first is higher: 90.9% for the first, 5.67% for the second.

Compared with `Nc1ncn([C@H]2C[C@H](O)[C@@H](CO)O2)c(=O)n1` [Decitabine], `Nc1ncn([C@@H]2O[C@H](CO)[C@@H](O)[C@H]2O)c(=O)n1` is higher in cell viability: 41.3% for the first, 77.4% for the second.

Going from `NC(=O)c1ccc[n+]([C@@H]2O[C@H](COP(=O)([O-])OP(=O)(O)OC[C@H]3O[C@@H](n4cnc5c(N)ncnc54)[C@H](O)[C@@H]3O)[C@@H](O)[C@H]2O)c1` to `Nc1ncnc2c1ncn2[C@@H]1O[C@H](COP(=O)(O)O)[C@@H](O)[C@H]1O`, the cell viability rises from 81.6% to 99.1%.

Compared with `CCc1cn([C@H]2C[C@H](O)[C@@H](CO)O2)c(=O)[nH]c1=O`, `O=c1[nH]c(=O)n([C@H]2C[C@H](O)[C@@H](CO)O2)cc1F` is lower in cell viability: 91.5% for the first, 83.1% for the second.

Going from `COc1nc(N)nc2c1ncn2[C@@H]1O[C@H](CO)[C@@H](O)[C@@H]1O` [Nelarabine (Arranon)] to `Nc1nc(F)nc2c1ncn2[C@@H]1O[C@H](CO)[C@@H](O)[C@@H]1O` [Fludarabine (Fludara)], the cell viability falls from 109% to 53%.

Compared with `Nc1ncn([C@@H]2O[C@H](CO)[C@@H](O)[C@H]2O)c(=O)n1` [Azacitidine (Vidaza)], `Nc1nc(F)nc2c1ncn2[C@@H]1O[C@H](COP(=O)(O)O)[C@@H](O)[C@@H]1O` is lower in cell viability: 84.2% for the first, 74.4% for the second.

First: Nc1nc(Cl)nc2c1ncn2[C@@H]1O[C@H](CO)[C@@H](O)[C@@H]1F [Clofarabine]
Second: Nc1nc(F)nc2c1ncn2[C@@H]1O[C@H](COP(=O)(O)O)[C@@H](O)[C@@H]1O [Fludarabine Phosphate (Fludara)]
The cell viability of the first is lower: 6.72% for the first, 44.2% for the second.

First: OC[C@@H](O)[C@@H](O[C@@H]1O[C@H](CO)[C@@H](O)[C@H](O)[C@H]1O)[C@H](O)[C@@H](O)CO
Second: COC(=O)C[C@H]1C2(C)CC34OC5(C)O[C@@]6([C@H](OC)C(OC(=O)C(C)C)[C@]7(C)C(/C(=C(/OC)C(C)C)C(=O)O[C@H]7c7ccoc7)[C@@]6(O5)[C@H](OC)[C@@]3(OC)C2OC(C)=O)[C@]14C (some centres not stated)
The cell viability of the first is lower: 92.2% for the first, 105% for the second.

Going from `CC(=O)O[C@H]1CC[C@]2(C)[C@H]3CC=C4[C@@H]5CC(C)(C)CC[C@]5(C)CC[C@@]4(C)[C@]3(C)CC[C@H]2C1(C)C` [beta-AMYRIN ACETATE] to `COC(=O)[C@@H]1OC(=O)[C@H]2O[C@@]23[C@@]1(C)CCC1[C@@]2(C)CCC(=O)C(C)(C)C2C[C@@H](OC(C)=O)[C@]13C` (some centres not stated), the cell viability falls from 107% to 99%.

`CCOC(=O)c1c(C)cc(O)cc1O` and `CC(=O)Oc1cc(OC(C)=O)c2c(c1)O[C@H](c1ccc(OC(C)=O)c(OC(C)=O)c1)[C@H](OC(C)=O)C2` are the same in cell viability: 104% for the first, 104% for the second.

First: CC1=CCCC(C)=CCC(C)(C)C=CC1 [HUMULENE (alpha)]
Second: Nc1ccc(-c2ccc3ncc4ccc(=O)n(-c5cccc(C(F)(F)F)c5)c4c3c2)cn1 [Torin 2]
The cell viability of the first is higher: 113% for the first, 10% for the second.
